Some targets named below: CELF5(3) (Homo sapiens, UniProt Q8N6W0); CPEB1 (Homo sapiens, UniProt Q9BZB8); Musashi-1 (Homo sapiens, UniProt O43347); FIR (Homo sapiens, UniProt Q9UHX1); HNRNPCP5 (Homo sapiens, UniProt B2RXH8); IGF2BP1 (Homo sapiens, UniProt Q9NZI8); hnRNP-I(3-4) (Homo sapiens, UniProt P26599).
Holding throughout (experiment): protein domain microarray probed with biotinylated miRNA; Domain array: 20 mM Tris-HCl pH 7.4, 200 mM KCl, 0.2 mM EDTA, 0.05% NP40, 2 ug/ul heparin, overnight 4 C. ORF array: PBS pH 7.0 with RNase inhibitor, 100 ng RNA; high values mean tight binding
Holding throughout (details): ssRNA

The next assay addresses T1, DAZL (Homo sapiens, UniProt Q92904).
T1 sequence: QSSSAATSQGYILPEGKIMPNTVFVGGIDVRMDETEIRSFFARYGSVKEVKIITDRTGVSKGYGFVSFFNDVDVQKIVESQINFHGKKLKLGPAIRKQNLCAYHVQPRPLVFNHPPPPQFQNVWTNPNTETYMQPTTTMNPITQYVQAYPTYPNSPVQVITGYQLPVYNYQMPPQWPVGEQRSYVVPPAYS

The next assay concerns the target T2, NOL8 (Homo sapiens, UniProt Q76FK4).
T2 sequence: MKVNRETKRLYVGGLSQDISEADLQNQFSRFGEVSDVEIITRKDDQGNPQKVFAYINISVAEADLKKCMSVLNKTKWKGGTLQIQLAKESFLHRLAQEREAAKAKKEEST

The target of the next assay is T3, hnRNP-A0 (Homo sapiens, UniProt Q13151).
T3 sequence: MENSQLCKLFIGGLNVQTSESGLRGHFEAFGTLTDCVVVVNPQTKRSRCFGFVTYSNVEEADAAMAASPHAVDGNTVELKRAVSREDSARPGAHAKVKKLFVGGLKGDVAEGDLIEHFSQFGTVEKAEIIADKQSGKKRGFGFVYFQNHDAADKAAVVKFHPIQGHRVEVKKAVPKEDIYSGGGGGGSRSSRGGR

A further assay has as its target T4, NeuN (Homo sapiens, UniProt A6NFN3).
T4 sequence: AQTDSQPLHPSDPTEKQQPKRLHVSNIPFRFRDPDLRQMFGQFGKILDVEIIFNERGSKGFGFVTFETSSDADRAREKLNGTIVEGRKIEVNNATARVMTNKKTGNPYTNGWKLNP

The target in another assay is T5, hnRNP-2H9 (Homo sapiens, UniProt P31942).
T5 sequence: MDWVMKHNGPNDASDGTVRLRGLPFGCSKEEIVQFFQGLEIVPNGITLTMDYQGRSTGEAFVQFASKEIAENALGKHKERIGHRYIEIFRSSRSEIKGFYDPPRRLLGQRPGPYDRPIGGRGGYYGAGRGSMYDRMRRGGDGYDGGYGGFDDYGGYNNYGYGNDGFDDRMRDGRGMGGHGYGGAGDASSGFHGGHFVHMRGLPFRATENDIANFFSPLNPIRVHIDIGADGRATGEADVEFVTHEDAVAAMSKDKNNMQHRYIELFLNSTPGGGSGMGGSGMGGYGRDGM

The next assay addresses T6, CPEB4 (Homo sapiens, UniProt Q17RY0).
T6 sequence: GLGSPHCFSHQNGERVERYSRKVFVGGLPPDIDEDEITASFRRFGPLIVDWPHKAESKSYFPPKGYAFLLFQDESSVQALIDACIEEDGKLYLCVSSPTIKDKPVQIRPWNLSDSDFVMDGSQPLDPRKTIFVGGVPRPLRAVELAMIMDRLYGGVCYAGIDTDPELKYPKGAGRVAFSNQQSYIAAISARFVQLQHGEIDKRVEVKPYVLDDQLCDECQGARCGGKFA

The target in the next assay is T7, MYEF2(3) (Homo sapiens, UniProt Q9P2K5).
T7 sequence: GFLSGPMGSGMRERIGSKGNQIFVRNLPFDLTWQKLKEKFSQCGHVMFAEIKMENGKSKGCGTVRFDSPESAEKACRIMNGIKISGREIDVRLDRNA

The next assay has as its target T8, CstF-64T (Homo sapiens, UniProt Q9H0L4).
T8 sequence: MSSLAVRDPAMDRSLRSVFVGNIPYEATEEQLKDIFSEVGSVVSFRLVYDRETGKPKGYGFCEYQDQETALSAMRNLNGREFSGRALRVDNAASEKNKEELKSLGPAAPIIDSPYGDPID

The next assay addresses T9, hnRNP-F (Homo sapiens, UniProt P52597).
T9 sequence: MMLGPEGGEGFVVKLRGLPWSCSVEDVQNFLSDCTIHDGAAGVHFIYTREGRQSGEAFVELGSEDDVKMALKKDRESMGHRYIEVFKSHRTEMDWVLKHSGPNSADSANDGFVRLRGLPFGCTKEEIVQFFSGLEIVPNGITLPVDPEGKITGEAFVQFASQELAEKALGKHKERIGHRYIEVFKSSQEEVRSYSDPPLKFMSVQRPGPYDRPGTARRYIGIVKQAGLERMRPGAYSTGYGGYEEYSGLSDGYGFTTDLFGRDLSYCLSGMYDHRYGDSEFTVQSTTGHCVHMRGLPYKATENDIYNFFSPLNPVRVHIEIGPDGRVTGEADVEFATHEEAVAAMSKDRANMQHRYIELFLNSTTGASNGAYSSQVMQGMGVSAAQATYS

The target of another assay is T10, GRSF1 (Homo sapiens, UniProt Q12849).
T10 sequence: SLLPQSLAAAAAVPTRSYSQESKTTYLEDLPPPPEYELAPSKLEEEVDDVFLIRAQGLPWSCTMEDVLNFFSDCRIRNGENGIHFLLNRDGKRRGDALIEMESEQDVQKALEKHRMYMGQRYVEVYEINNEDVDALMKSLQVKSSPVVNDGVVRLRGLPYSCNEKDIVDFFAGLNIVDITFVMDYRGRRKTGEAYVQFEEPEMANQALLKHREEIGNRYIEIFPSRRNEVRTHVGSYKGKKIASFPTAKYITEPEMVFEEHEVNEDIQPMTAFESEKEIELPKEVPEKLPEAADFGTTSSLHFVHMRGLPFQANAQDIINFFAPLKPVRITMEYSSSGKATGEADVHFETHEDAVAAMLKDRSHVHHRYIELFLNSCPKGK

A further assay deals with T11, ENOX2 (Homo sapiens, UniProt Q16206).
T11 sequence: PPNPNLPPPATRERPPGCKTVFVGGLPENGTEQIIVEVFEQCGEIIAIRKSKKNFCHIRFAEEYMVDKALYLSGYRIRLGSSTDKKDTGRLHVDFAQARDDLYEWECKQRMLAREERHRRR

The next assay has as its target T12, TAT-SF1 (Homo sapiens, UniProt O43719).
T12 sequence: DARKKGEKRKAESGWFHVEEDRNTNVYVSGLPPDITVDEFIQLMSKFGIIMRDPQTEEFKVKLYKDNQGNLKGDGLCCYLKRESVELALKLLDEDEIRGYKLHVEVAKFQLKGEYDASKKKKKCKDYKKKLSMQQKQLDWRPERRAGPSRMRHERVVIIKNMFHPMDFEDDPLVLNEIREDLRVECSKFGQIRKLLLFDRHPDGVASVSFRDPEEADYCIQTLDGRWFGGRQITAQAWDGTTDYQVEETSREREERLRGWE

The target of a further assay is T13, AKAP1 (Homo sapiens, UniProt Q92667).
T13 sequence: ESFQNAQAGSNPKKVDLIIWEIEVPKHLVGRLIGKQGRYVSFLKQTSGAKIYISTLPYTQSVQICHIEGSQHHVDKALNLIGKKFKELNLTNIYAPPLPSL

hnRNP-I(3-4), sequence (P26599 346-557): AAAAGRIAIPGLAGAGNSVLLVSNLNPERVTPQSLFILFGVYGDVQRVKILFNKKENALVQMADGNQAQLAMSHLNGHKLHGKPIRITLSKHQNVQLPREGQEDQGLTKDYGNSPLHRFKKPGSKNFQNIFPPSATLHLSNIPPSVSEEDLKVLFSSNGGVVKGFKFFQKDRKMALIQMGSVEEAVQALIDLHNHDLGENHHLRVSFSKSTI
CELF5(3), sequence (Q8N6W0 376-485): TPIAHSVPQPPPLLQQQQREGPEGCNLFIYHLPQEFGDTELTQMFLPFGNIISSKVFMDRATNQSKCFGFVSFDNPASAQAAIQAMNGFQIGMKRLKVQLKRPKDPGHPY
CPEB1, sequence (Q9BZB8 290-531): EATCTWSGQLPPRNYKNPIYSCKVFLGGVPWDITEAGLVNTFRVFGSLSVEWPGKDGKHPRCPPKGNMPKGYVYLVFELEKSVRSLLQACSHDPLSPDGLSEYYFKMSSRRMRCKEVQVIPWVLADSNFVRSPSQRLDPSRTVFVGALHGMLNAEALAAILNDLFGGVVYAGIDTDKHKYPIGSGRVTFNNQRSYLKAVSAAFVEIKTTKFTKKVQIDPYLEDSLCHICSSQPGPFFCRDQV
HNRNPCP5, sequence (B2RXH8 1-110): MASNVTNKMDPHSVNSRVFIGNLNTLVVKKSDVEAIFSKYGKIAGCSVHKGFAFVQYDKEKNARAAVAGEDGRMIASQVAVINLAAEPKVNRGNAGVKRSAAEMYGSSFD
FIR, sequence (Q9UHX1 110-559): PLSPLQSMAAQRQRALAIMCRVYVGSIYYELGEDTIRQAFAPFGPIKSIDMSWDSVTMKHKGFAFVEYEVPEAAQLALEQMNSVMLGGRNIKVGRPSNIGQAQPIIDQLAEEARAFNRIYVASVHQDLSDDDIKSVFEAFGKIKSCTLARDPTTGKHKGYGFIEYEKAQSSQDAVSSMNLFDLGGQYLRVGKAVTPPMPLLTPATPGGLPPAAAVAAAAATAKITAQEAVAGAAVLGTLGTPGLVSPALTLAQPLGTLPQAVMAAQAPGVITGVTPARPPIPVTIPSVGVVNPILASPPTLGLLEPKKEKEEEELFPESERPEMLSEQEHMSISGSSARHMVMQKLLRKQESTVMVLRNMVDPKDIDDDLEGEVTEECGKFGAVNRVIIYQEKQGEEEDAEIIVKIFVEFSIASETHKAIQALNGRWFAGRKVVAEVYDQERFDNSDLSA
IGF2BP1, sequence (Q9NZI8 1-176): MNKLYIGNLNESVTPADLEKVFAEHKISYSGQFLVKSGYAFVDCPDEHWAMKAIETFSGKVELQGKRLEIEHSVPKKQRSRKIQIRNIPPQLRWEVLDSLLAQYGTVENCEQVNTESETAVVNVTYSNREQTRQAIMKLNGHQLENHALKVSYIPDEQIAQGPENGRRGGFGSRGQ
Musashi-1, sequence (O43347 1-203): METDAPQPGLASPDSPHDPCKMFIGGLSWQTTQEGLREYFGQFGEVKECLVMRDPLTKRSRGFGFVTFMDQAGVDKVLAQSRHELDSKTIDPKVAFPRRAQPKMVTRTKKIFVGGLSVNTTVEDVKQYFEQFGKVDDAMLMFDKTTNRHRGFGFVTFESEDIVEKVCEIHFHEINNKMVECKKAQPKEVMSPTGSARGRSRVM

Regarding UGAGGUAGUAGGUUGUAUGGUU, the binding signal in the assay with DAZL came to 303 ± 13.1 fluorescence intensity; in the assay with NOL8, 49 ± 3.09 fluorescence intensity; with hnRNP-A0 it was 2280 ± 31.4 fluorescence intensity; with NeuN it was 2130 ± 66 fluorescence intensity; with hnRNP-2H9, 368 ± 23.9 fluorescence intensity; with CPEB4 it was 148 ± 21.1 fluorescence intensity. The binding signal with CELF5(3) stood at 1000 ± 43 fluorescence intensity; in the assay with CPEB1 it was 312 ± 54.2 fluorescence intensity; in the assay with MYEF2(3), 560 ± 17.7 fluorescence intensity; in the assay with CstF-64T, 853 ± 47 fluorescence intensity; with Musashi-1, 2400 ± 10.1 fluorescence intensity; with FIR, 1510 ± 21.2 fluorescence intensity. For the same sequence, the binding signal was 65.5 ± 1.7 fluorescence intensity with HNRNPCP5; 953.1 ± 0.948 fluorescence intensity with hnRNP-F; 43 ± 9.13 fluorescence intensity in the assay with IGF2BP1; 2945 ± 11.9 fluorescence intensity with GRSF1; 934 ± 43.3 fluorescence intensity with hnRNP-I(3-4); 74.91 ± 0.417 fluorescence intensity in the assay with ENOX2. Also, the binding signal with TAT-SF1 was 116 ± 5.61 fluorescence intensity; with AKAP1, 102 ± 9.24 fluorescence intensity.

Consider CAGUGCAAUGAUGAAAGGGCAU, for which the binding signal with DAZL is 42.2 ± 30.1 fluorescence intensity; in the assay with NOL8, 34.8 ± 9.25 fluorescence intensity; in the assay with hnRNP-A0, 990 ± 34.9 fluorescence intensity; with NeuN, 2230 ± 258 fluorescence intensity; with hnRNP-2H9 it was 533 ± 18.5 fluorescence intensity; in the assay with CPEB4, 55.3 ± 15.5 fluorescence intensity. The binding signal with CELF5(3) is 378 ± 41 fluorescence intensity; with CPEB1, 186 ± 8.15 fluorescence intensity; in the assay with MYEF2(3), 261.9 ± 2.02 fluorescence intensity; with CstF-64T, 418 ± 14.4 fluorescence intensity; with Musashi-1, 1460 ± 30.9 fluorescence intensity; with FIR it was 384 ± 26.4 fluorescence intensity. Besides, the binding signal with HNRNPCP5 came to 42.4 ± 3.23 fluorescence intensity; with hnRNP-F, 1670 ± 29.4 fluorescence intensity; with IGF2BP1, 32.4 ± 2.43 fluorescence intensity; with GRSF1 it was 2340 ± 154 fluorescence intensity; with hnRNP-I(3-4), 401.7 ± 2.43 fluorescence intensity; with ENOX2 it was 54.1 ± 16.7 fluorescence intensity. Besides, the binding signal with TAT-SF1 was 90 ± 1.75 fluorescence intensity; with AKAP1, 47.9 ± 2.28 fluorescence intensity.

In the case of AGAGGUAGUAGGUUGCAUAGUU, the binding signal is 362 ± 63.4 fluorescence intensity with DAZL; 33.7 ± 0.233 fluorescence intensity with NOL8; 3219 ± 6.02 fluorescence intensity with hnRNP-A0; 2786.2 ± 1.57 fluorescence intensity with NeuN; 466 ± 9.64 fluorescence intensity with hnRNP-2H9; 130 ± 29.4 fluorescence intensity with CPEB4. Further, the binding signal was 1050 ± 99.1 fluorescence intensity with CELF5(3); 377 ± 32.4 fluorescence intensity in the assay with CPEB1; 578 ± 21.2 fluorescence intensity with MYEF2(3); 1930 ± 88 fluorescence intensity with CstF-64T; 3624 ± 8.34 fluorescence intensity with Musashi-1; 939 ± 116 fluorescence intensity with FIR. In addition, the binding signal with HNRNPCP5 was determined as 48 ± 3.14 fluorescence intensity; with hnRNP-F, 2388 ± 13.7 fluorescence intensity; with IGF2BP1 it was 35.9 ± 7.28 fluorescence intensity; with GRSF1, 4990 ± 87.4 fluorescence intensity; with hnRNP-I(3-4) it was 786.56 ± 0.269 fluorescence intensity; with ENOX2, 77.1 ± 15.4 fluorescence intensity. The binding signal was 125.2 ± 1.17 fluorescence intensity in the assay with TAT-SF1 and 91.72 ± 0.827 fluorescence intensity with AKAP1.

The record behind these values is article PMC11574364.
